# Measured values published in PubChem BioAssay (NCI).
# This is part of a sample that, as a whole, favours compounds with a hit. Of some 83,000 tested, about 20% had one in any assay.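 Results are percent growth after 48 hours of single-concentration exposure. 100 means growth as in untreated cells, lower positive values show inhibition; negative values down to -100 show cell death.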 A number with no mark means an inactive call. Active and inactive are the calls of the source. How the source made its calls: active means growth percent below 10; inactive means the rest.
# System: HL-60(TB) leukemia
# Assay: NCI-60 one-dose screen, 48 h (100 = growth as untreated, 0 = no growth, -100 = all killed)
# Details: 10 µM unless noted
row,SMILES,growth
1,S=C1NC2(c3ccccc3)CCC(=S)N2c2ccccc21 (stereo not given),104%
2,c1ccc2c(Nc3cccc4ccccc34)cccc2c1,18.9%
3,Cn1ncc2ccc(-c3nc(-c4ccccc4)[nH]c3-c3n[nH]c(=O)n3C3CC3)cc21,84.7%
4,COC(=O)[C@]12CC[C@@H](C)[C@H](C)[C@@H]1C1=CC[C@@H]3[C@@](C)(CC#N)C4=C(C[C@@]3(C)[C@]1(C)CC2)OC[C@]4(C)C=O,-10.8% (active)
5,O=c1oc2c(C(F)(F)F)cccc2cc1-c1csc(Nc2ccc(OCCF)cc2)n1,-1.08% (active)
6,COc1ccc2c(c1)sc1nc(-c3ccccc3)c(-c3cccnc3)n12,105%
7,O=C1Nc2ccccc2C12C=C(c1ccccc1)Nc1c2c(-c2ccccc2)nn1-c1ccccc1 (stereo not given),5.77% (active)
8,O=C(CC(C(=O)c1ccccc1)N1CCN(Cc2ccccc2)CC1)c1ccccc1 (stereo not given),28.5%
9,Cn1c(=O)c2[nH]c(Cc3ccc4c(c3)OCO4)nc2n(C)c1=O,104%
10,O=[N+]([O-])CC(O)c1ccccc1 (stereo not given),99.4%
11,COC(=O)Nc1nc2ccc(C3(c4ccc(F)cc4)OCCO3)cc2[nH]1,-25.1% (active)
12,CCNC(=O)Oc1ccc(/C(=C(/C)Cc2ccc(OC)cc2)c2ccc(OCCN(CC)CC)cc2)cc1,34.1%
13,OC(c1cccc(-n2ccc(C(F)(F)F)n2)c1)c1cnccc1NC1CCCCCC1 (stereo not given),-35.7% (active)
14,O=C(Nc1ccc(-n2cc(-c3ccncc3)c(-c3ccc(O)c(Cl)c3)n2)cc1)Nc1cccc(Cl)c1Cl,78.8%
15,Cc1ccc(-c2cc3nc(C(Cl)Cl)nc(-c4cccnc4)n3n2)cc1,10.5%
16,O=C(c1ccc(Nc2nccc(NCCCCNc3ccnc4cc(Cl)ccc34)n2)cc1)N1CCCCC1,-22.3% (active)
17,N#Cc1c(C#N)c(SSc2c(C#N)c(C#N)c(N)n2-c2ccccc2)n(-c2ccccc2)c1N,99.2%
18,N#C/C(=C\c1ccc(Cl)cc1)n1nnc2cc(F)c(F)cc21,-19.4% (active)
19,O=C1C=CC(=O)N1c1ccc2c(c1)Cc1cc(F)ccc1-2,63%
20,N#Cc1cnn(C(=O)c2nn(-c3ccc(Cl)cc3)cc2O)c1N,-50.1% (active)

row,SMILES,growth
1,CC(Sc1ccccc1)C(=O)O (stereo not given),143%
2,COc1ccccc1C1=C(Br)C(=O)c2nc(C)ccc2C1=O,44.4%
3,Cc1ccc(NC(=S)N/C=C(\c2ccccc2)S(=O)Cc2ccccc2)c(C)c1 (stereo not given),96.8%
4,CN(C)c1ccc(/C=C/C2=[N+](C)c3ccccc3C2(C)C)cc1,-18.4% (active)
5,Cc1cccc(-c2nnc(SCC(=O)Nc3ncc(Cc4ccccc4)s3)n2N2C(=O)CSC2=S)c1,97.8%
6,CC(C)C1=NOC(=O)C1=Cc1cn(-c2ccco2)nc1-c1ccccc1,3.89% (active)
7,O=C1Nc2cc(-c3ccc(NS(=O)(=O)c4ccccc4)cc3)ccc2/C1=C/c1ccc[nH]1,95.7%
8,C/C(=C(/c1ccc(Cl)cc1)c1ccc(OCCN2CCCCCC2)cc1)c1ccccc1,63.6%
9,O=C1C2=C(C(=O)c3c(O)ccc(O)c31)N(c1cccnc1)Cc1ccccc1O2,-23.5% (active)
10,C=CCn1c(C)nc2cc(Nc3nc(N4CCCC4)nc4ccccc34)ccc21,88.5%
11,COc1ccc(-c2cc(-c3cc(OC)c(OC)c(OC)c3)c(C#N)c(N3CCOCC3)n2)cc1O,-31.8% (active)
12,COc1ccc(-c2nnc(N3CCN(C(=O)CN4CCN(c5ccc(OC)cc5)CC4)CC3)nc2-c2ccc(OC)cc2)cc1,-71.6% (active)
13,CSc1ncnc2c1ncn2C1CCCO1 (stereo not given),99.9%
14,O=C(Nc1ccc(I)cc1)c1cccc([N+](=O)[O-])c1O,9.44% (active)
15,CCCCCCCCCCCCCCCCCCOc1ccc(CC(=O)OCC[N+]2(C)CCCCC2)cc1,83.4%
16,O=C(Nc1cccc(C(F)(F)F)c1)Oc1ccc(Cl)c2cccnc12,-10.6% (active)
17,COc1cc2oc(-c3cccc(C(=O)Nc4ccc(Br)cc4)c3)cc(=O)c2c(OC)c1OC,38.6%
18,CC(=O)c1ccc(N=C(C#N)C2=C(O)c3ccccc3C2=O)cc1,86.2%
19,Clc1ccc(N/N=C(\c2ccccc2)c2ccccn2)nc1,-28.3% (active)
20,Nc1c(C(=O)c2ccccc2)sc2nc(-c3cc4ccccc4o3)cc(-c3ccc(Cl)cc3)c12,114%
